Assays:
Assay in all cases: log2 ratio of Biotin-Ahx-Ub-VS probe labelling (fragment/DMSO); higher = less target engagement (more negative = stronger competition), active = hit call of the paper (q ≤ 0.05, log2 ratio ≤ -1)
Settings in all cases: compound concentration: 200 uM; treatment time: 3 h
USP42 = target: T1, USP42 (UniProt Q9H9J4)
T1 sequence (whole entry): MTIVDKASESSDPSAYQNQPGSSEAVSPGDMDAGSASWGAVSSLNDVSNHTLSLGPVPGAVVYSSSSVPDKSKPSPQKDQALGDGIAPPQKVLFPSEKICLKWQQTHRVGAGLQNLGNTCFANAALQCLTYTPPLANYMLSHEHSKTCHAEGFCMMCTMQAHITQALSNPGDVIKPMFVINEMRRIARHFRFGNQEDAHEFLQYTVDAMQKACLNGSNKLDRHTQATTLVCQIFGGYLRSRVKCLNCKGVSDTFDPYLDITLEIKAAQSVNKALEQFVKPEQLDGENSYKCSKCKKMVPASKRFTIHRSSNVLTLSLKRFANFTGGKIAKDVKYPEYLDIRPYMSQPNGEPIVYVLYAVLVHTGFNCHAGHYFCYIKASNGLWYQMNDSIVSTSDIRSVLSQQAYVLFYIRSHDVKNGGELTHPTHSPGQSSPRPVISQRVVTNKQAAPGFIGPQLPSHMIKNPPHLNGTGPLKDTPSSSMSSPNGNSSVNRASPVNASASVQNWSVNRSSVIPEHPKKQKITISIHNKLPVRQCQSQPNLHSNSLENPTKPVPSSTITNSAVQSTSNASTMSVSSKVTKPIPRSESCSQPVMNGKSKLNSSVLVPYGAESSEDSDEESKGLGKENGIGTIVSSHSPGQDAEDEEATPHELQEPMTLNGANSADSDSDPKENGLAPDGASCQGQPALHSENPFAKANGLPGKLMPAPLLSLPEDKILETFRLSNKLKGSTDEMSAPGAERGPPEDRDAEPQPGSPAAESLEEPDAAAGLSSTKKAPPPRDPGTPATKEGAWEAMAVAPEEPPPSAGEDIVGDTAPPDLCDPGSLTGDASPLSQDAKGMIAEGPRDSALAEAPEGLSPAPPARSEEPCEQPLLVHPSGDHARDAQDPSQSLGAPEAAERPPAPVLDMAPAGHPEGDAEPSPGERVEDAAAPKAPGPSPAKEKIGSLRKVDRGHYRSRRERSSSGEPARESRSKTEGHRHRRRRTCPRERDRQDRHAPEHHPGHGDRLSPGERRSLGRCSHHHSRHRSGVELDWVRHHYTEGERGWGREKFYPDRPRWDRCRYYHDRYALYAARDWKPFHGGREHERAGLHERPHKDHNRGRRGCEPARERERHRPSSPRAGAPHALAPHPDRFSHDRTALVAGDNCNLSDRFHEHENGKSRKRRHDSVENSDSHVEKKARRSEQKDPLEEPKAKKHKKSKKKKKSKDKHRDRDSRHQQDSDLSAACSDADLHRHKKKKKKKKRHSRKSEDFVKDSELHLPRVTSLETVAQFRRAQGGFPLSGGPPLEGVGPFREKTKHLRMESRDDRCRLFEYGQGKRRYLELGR
How it was run: (§1)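 The table lists average log2 ratios of fragment over vehicle, from an unpaired t-test on global-median-normalised Spectronaut label-free quantities. Proteins with ≥2 unique peptides were used. Samples were HEK293T lysate (495 µg) treated in triplicate with fragment at 200 µM or vehicle for 3 h, then with Biotin-Ahx-Ub-VS (0.5 µM final) for 1 h, with labelled DUBs NeutrAvidin-enriched and run by diaPASEF LC-MS/MS.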

USP46 = USP46 (UniProt P62068)
How it was run: as §1

USP47 = target: T2, USP47 (UniProt Q96K76)
T2 sequence (whole entry): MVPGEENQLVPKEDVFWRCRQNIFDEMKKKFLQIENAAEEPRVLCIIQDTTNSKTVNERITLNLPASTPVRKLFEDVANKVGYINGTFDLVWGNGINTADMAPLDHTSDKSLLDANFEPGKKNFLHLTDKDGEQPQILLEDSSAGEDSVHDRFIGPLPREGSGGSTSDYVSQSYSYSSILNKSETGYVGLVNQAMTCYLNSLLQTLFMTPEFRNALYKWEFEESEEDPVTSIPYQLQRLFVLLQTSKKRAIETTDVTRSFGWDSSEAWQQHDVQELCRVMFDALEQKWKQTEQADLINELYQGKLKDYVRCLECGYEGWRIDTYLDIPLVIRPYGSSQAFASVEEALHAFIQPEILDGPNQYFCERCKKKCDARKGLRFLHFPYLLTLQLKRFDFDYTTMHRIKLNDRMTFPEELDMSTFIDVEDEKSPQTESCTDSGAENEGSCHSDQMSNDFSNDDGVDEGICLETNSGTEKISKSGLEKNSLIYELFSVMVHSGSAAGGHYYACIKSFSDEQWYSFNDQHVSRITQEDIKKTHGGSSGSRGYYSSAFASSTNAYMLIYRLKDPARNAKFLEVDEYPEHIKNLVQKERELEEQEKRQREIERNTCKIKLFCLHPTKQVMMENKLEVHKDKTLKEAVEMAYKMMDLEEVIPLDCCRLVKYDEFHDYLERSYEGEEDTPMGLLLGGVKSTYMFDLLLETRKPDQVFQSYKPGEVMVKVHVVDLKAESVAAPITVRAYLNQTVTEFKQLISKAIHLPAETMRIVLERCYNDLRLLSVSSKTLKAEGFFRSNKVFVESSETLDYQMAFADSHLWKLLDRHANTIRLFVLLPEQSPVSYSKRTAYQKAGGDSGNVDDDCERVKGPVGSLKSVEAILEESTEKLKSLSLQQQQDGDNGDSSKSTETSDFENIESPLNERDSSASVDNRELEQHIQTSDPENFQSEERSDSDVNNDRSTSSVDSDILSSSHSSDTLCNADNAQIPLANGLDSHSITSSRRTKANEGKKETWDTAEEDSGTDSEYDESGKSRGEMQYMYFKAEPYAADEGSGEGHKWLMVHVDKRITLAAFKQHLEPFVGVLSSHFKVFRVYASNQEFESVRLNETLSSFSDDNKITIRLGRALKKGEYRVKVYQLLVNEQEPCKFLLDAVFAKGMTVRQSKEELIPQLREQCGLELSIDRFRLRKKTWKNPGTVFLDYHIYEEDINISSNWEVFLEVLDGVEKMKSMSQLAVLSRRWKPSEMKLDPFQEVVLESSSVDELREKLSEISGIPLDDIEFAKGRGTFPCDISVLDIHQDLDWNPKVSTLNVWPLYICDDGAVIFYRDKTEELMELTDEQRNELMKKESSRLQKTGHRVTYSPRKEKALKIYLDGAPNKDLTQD
How it was run: as §1

USP48 = target: T3, USP48 (UniProt Q86UV5)
T3 sequence (whole entry): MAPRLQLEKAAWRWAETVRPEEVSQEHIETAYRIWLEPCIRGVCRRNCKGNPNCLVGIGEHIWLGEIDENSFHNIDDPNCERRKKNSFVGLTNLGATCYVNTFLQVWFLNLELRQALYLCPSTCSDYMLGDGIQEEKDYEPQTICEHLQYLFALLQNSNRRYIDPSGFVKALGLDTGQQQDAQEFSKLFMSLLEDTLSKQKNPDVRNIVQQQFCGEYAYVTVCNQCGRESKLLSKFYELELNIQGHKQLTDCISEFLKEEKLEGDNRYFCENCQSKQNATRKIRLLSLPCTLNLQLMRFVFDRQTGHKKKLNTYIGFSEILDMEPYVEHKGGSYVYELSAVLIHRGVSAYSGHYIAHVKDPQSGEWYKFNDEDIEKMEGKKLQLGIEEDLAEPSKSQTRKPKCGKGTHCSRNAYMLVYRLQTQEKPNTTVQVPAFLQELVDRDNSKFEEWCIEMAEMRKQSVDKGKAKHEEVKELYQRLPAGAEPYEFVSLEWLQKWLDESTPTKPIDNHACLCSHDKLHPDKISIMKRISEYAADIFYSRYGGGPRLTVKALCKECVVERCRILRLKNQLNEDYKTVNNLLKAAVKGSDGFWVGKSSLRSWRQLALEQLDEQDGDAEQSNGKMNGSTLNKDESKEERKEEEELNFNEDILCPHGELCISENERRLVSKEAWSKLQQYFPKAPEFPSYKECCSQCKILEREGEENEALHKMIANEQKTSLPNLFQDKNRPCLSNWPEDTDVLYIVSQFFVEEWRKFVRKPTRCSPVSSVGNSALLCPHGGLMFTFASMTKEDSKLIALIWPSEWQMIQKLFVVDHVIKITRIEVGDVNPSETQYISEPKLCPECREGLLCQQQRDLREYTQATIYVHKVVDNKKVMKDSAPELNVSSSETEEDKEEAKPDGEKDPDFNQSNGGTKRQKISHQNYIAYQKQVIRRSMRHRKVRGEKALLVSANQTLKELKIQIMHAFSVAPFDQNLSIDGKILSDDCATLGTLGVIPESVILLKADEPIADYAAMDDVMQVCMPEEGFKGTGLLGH
How it was run: as §1

USP5 = target: T4, USP5 (UniProt P45974)
T4 sequence (whole entry): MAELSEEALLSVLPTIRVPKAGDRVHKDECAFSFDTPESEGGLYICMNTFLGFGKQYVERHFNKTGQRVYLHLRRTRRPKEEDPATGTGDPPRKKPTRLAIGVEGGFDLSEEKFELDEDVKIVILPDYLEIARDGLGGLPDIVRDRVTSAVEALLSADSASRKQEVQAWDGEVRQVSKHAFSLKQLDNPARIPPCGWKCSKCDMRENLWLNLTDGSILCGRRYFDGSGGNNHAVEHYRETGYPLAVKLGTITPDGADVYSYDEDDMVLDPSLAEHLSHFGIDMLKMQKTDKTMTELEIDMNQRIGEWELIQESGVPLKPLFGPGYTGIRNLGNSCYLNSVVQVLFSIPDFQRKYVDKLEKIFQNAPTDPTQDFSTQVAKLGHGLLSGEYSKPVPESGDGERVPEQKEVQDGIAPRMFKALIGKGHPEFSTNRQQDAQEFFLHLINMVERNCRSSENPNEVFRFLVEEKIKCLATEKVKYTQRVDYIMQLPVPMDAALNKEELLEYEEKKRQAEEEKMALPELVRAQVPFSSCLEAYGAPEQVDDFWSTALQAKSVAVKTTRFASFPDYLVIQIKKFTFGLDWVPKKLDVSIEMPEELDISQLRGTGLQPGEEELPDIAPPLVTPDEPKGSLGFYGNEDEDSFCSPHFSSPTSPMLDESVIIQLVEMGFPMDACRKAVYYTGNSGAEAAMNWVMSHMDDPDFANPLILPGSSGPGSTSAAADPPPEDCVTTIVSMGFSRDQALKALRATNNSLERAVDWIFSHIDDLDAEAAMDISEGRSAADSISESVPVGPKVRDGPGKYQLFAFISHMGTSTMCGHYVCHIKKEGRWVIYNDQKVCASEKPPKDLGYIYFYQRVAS
How it was run: as §1

USP54 = USP54 (UniProt Q70EL1)
How it was run: as §1

USP7 = USP7 (UniProt Q93009)
How it was run: as §1

USP8 = target: T5, USP8 (UniProt P40818)
T5 sequence (whole entry): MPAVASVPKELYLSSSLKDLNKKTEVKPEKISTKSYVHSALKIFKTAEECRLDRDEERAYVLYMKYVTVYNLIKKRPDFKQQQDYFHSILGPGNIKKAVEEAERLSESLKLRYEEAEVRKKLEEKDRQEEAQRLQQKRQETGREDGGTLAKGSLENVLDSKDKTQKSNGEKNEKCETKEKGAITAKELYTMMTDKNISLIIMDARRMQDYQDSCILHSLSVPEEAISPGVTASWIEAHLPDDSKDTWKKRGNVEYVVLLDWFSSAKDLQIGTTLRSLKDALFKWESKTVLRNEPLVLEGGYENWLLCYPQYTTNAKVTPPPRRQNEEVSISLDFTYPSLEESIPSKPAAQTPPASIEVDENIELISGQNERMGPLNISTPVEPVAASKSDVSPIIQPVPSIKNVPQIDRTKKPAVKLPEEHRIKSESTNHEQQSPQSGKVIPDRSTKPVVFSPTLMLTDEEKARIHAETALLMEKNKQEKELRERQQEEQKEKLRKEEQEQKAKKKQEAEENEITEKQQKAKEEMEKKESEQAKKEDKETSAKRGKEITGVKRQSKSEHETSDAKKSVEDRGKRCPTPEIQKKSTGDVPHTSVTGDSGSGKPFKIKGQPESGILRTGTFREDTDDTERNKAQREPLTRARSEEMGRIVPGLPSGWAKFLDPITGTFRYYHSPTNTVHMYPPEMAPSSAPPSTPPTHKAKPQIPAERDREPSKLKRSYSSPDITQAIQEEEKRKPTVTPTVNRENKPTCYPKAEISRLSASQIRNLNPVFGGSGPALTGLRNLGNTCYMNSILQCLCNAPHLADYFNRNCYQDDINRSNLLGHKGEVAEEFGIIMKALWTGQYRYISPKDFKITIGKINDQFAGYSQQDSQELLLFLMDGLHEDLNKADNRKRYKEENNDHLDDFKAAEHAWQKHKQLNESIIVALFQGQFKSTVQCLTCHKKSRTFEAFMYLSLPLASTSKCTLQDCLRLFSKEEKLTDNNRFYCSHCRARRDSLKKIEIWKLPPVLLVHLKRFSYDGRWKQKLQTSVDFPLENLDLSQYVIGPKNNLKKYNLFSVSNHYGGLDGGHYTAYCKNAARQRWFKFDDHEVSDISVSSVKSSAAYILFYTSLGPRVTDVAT
How it was run: as §1

USP9X = USP9X (UniProt Q93008)
How it was run: as §1

UniProt O00487 = target: UniProt O00487
How it was run: as §1

Measured: log2 ratio of Biotin-Ahx-Ub-VS probe labelling

USP54, sequence (Q70EL1 whole entry): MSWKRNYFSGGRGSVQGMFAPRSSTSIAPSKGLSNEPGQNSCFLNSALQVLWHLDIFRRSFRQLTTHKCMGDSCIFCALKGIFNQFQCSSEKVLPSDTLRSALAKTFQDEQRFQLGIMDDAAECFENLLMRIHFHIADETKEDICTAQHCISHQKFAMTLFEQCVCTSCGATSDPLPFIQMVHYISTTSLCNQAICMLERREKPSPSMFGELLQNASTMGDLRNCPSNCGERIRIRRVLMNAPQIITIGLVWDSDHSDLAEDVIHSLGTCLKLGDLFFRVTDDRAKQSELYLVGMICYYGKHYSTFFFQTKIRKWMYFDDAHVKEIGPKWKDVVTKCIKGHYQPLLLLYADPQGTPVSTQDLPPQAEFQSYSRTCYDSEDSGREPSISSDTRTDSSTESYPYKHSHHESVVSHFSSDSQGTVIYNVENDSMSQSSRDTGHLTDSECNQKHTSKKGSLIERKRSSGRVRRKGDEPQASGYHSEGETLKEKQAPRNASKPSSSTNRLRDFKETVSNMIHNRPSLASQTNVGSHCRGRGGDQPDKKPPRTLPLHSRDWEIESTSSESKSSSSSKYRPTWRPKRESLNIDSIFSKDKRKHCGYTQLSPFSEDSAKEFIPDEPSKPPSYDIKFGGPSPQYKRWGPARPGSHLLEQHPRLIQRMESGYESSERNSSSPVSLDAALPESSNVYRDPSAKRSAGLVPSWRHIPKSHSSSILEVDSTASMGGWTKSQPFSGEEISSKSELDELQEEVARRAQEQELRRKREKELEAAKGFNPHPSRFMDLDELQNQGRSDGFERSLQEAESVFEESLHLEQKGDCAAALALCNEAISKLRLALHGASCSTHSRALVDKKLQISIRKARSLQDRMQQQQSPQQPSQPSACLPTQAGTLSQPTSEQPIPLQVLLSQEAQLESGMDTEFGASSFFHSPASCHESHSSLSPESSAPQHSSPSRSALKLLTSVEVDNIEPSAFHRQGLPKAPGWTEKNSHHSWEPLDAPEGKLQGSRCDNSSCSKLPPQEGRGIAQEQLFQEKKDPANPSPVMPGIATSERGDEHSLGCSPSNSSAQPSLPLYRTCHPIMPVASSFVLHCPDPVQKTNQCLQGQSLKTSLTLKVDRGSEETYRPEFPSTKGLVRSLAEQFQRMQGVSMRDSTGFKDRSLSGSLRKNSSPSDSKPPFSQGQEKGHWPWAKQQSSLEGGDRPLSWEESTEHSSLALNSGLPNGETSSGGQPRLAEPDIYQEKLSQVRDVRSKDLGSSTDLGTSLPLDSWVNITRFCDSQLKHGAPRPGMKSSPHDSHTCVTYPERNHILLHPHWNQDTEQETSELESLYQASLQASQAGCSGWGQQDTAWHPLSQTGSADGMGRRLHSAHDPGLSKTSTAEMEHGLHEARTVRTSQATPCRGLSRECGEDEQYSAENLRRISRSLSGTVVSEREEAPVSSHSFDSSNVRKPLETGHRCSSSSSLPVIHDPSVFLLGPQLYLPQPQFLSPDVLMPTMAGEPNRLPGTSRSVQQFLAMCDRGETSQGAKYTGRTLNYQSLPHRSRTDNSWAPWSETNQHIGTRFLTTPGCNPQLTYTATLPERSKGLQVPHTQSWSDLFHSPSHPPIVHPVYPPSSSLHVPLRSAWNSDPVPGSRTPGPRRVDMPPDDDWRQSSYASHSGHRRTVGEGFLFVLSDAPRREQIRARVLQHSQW
UniProt O00487, sequence (O00487 whole entry): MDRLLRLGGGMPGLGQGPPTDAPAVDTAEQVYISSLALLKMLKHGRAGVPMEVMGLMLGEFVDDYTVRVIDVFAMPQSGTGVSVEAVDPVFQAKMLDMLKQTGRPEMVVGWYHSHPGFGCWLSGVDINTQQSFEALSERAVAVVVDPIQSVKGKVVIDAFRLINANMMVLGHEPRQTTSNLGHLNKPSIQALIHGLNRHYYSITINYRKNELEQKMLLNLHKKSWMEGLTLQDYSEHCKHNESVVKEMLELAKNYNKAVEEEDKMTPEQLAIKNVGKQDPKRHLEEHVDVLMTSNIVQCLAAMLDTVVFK
USP7, sequence (Q93009 whole entry, looked up): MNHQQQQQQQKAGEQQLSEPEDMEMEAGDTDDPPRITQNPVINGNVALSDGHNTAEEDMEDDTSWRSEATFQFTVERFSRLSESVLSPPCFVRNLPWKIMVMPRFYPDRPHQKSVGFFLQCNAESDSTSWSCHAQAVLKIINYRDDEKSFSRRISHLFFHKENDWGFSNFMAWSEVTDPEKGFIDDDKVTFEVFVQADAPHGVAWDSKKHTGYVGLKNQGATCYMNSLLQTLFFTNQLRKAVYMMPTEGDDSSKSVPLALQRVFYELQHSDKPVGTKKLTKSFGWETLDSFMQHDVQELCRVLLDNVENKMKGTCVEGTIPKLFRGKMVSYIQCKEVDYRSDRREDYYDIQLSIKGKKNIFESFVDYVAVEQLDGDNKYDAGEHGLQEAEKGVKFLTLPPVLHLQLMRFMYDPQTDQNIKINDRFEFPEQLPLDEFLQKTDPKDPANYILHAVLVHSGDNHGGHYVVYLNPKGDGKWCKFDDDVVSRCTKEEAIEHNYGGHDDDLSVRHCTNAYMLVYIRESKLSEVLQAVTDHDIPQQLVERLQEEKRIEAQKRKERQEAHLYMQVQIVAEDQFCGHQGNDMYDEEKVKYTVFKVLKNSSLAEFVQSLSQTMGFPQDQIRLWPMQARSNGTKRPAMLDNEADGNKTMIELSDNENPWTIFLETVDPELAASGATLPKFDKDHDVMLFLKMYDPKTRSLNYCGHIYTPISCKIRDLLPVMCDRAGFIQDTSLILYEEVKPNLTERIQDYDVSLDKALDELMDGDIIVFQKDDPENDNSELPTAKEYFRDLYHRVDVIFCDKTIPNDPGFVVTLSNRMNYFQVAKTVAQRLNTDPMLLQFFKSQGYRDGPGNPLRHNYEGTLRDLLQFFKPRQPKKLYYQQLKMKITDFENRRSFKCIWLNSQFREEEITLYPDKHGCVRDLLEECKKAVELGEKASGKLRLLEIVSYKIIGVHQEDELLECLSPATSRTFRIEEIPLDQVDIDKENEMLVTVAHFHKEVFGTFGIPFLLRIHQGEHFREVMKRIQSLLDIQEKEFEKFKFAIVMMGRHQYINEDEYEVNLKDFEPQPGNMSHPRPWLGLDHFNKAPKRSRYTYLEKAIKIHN
USP46, sequence (P62068 whole entry): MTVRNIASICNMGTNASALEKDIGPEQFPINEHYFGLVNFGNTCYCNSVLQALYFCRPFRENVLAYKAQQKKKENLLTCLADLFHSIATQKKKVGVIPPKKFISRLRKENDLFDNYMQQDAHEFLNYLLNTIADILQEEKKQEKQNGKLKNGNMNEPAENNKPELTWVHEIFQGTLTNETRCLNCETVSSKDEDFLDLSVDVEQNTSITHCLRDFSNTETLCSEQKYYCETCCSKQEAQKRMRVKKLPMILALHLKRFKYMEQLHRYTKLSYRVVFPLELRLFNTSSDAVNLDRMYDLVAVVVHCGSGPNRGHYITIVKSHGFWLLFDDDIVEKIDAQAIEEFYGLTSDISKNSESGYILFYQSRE

O=C(CCl)N1CCCC2CCCCC21 (stereo not given)
inactive: USP42 0.484 | USP46 -0.132 | USP47 -0.696 | USP48 -0.516 | USP5 0.0316 | USP54 0.268 | USP7 -0.486 | USP8 -0.0438 | USP9X -0.183 | UniProt O00487 -0.107

Reference: the supplement of paper PMC11732987, “Enantioselective OTUD7B fragment discovery through chemoproteomics screening and high-throughput optimisation” (Communications Chemistry, 2025)
